GALR2 ag: activates the human galanin receptor 2. O43603. GALR2-expressing cells, agonist activation read-out. activation, % (concentration not given with the values). 140,000 compounds, 0.48% hits. AID 803; in the data active = activation above about 5%, passing the limit was not always enough;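 also: 0% = vehicle buffer wells and 100% = reference agonist at full effect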
Target sequence (O43603 whole entry, looked up): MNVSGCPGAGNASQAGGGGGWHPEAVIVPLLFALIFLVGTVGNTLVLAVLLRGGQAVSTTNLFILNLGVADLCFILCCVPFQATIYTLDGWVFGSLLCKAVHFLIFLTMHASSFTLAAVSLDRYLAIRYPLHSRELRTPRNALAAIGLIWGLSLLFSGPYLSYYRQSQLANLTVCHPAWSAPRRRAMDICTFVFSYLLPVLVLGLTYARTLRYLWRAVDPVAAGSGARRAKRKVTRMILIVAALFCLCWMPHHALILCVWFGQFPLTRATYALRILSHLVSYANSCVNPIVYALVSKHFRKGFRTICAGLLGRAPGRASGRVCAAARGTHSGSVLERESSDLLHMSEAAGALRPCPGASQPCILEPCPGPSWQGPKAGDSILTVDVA
S1P2 antag: blocks the human S1P2 receptor. O95136. cell-based S1P2 antagonist assay, inhibition at 5 uM. inhibition, % at 5 µM. 97,000 compounds, 0.21% hits. AID 736; in the data active = inhibition above about 45%;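 also: CRE beta-lactamase reporter cells expressing human S1P2 stimulated with S1P; 0% = agonist at EC80 alone and 100% = agonist plus reference antagonist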
S1P2 agonist: S1P2 (human) receptor agonism. O95136. S1P2-expressing cell line, agonist reporter read-out. activation, % at 4.5 µM. 97,000 compounds, 0.46% hits. AID 729; in the data active = activation above about 16%;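 also: 0% = vehicle low control and 100% = maximal reference agonist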
GALR2 antag: blocks the human galanin receptor 2; O43603; AID 828; GALR2-expressing cells, antagonist mode; 140,000 compounds, 0.39% hits; inhibition, % at 4 µM; in the data active = inhibition above about 27%;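 also: cells stimulated with galanin 1-16 at roughly its EC80; 0% = agonist challenge control and 100% = basal control without agonist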
DAT uptake mod: human DAT dopamine uptake with cocaine, either direction | LLC-PK1 hDAT cells, [14C]-dopamine uptake with cocaine IC80; actives deviate in either direction | B-score at 10 µM | 110,000 compounds, 1.3% hits;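 active = Z score or B-score, a plate-position-corrected score, falls beyond the plate's 99.7% confidence bounds, in either direction; inactive = both scores lie inside the 99.7% bounds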;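 also: scored against the spread of the other compound wells on the same plate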
Starred values were filed as active, the others as inactive; nt = no result given. This is a sample that favours compounds with a hit; in the whole collection about 2.1% have one here.

SMILES | GALR2 ag | S1P2 antag | S1P2 agonist | GALR2 antag | DAT uptake mod
COC(=O)CCCC1=CC2=CC(=O)C(C)(OC(=O)c3ccc(Cl)nc3)C(=O)C2=CO1 (configuration not stated) | nt | nt | nt | nt | -1.22
Cc1ccccc1Nc1ncnc2c1cnn2-c1ccccc1 | -0.8 | nt | nt | 20.9 | 3.11*
Cc1ccc(NC(=O)Cc2nn(C)c(=O)c3ccccc23)cc1F | -0.5 | 66.8* | -3.2 | 21.3 | -0.00422
Cc1cccc(-c2nnn3c2nc(NCCc2ccc(S(N)(=O)=O)cc2)c2ccccc23)c1 | 3.8 | nt | nt | 17.6 | nt
Cc1nc(NCc2ccco2)c2c(C)c(C)sc2n1 | -2.5 | 2.4 | 0.3 | 6.0 | -1.04
O=c1[nH]c2ccc(Cl)cc2c(-c2ccccc2)c1SC(=S)N1CCCCC1 | 1.3 | -17.4 | -1.9 | -13.2 | 3.42*
Cc1cc(-c2ccccc2)n(-c2ccc(C(=O)N3CCN(c4ncccn4)CC3)cc2)n1 | 0.9 | -1.0 | -3.1 | -18.7 | 2.5*
NC(=O)COC(=O)CNC(=O)c1ccc(Cl)cc1 | -2.1 | -0.1 | -0.6 | -5.0 | -0.886
COC1(OC)C=CC(=O)C=C1NC(=O)c1ccccc1OC(C)=O | nt | nt | nt | nt | -0.352
O=C(CN1C(=O)C2CC=CCC2C1=O)Nc1ccc(S(=O)(=O)NC2=NCCCCC2)cc1 (configuration not stated) | -3.9 | 8.1 | -5.0 | 10.9 | -8.14*
CCOc1ccc2nc(N3CCC(C(=O)N4CCN(C(=O)c5ccco5)CC4)CC3)sc2c1 | -1.0 | nt | nt | 1.6 | 0.466
Cc1ccc(CSc2nnc(-c3ccco3)n2N)cc1 | -3.0 | 6.4 | 25.8* | -5.4 | -0.0768
c1ccc(-n2ncc3c(NCc4cccs4)ncnc32)cc1 | -0.6 | nt | nt | 9.3 | 1.08
Cc1cc(C)c2c(c1)-c1cc(C)nn1C(c1ccc3c(c1)OCO3)N2 (configuration not stated) | -1.8 | -15.8 | -6.9 | 6.2 | -0.468
COC(=O)C1=C(C)NC2=C(C(=O)CC(C)(C)C2)C1c1cnn(C)c1C (configuration not stated) | 0.2 | nt | nt | -8.5 | nt
COCCNC(=O)Cn1cc2c(n1)CCC(C)C2 (configuration not stated) | nt | nt | nt | nt | -0.333
COC(=O)c1ccc(CSc2nnc(Nc3ccc(OC)cc3)s2)o1 | -1.3 | 5.0 | -4.9 | 7.6 | -0.574
CCC(=O)N1CCc2cc(S(=O)(=O)NC(Cc3ccccc3)C(=O)NC3CCCCC3)ccc21 (configuration not stated) | -2.2 | nt | nt | 17.1 | nt
COc1ccc(C(O)c2nc3ccccc3s2)cc1 (configuration not stated) | -0.3 | 13.3 | -2.2 | -9.6 | -1.89*
Cc1cc2ccccc2n1CCNC(=O)c1ccc(S(=O)(=O)N2CCCCC2)cc1 | -2.0 | 30.0 | -3.7 | -2.7 | 2.5*
Cc1ccc(-c2nc(CS(=O)CC(=O)NC3CCC(C)CC3)c(C)o2)cc1 (configuration not stated) | -1.6 | 4.2 | -1.3 | -8.9 | 0.62
CCOC(=O)/C(C#N)=C1/SC(CC)C(=O)N1c1ccc(C)cc1 (configuration not stated) | -0.6 | 19.2 | -9.9 | -12.9 | -2.8*
COC(=O)c1cn(NC(=O)c2cccc(N(C)C)c2)c(=O)c2ccccc12 | -1.0 | 5.9 | -3.3 | -9.5 | 0.259
Nc1nc2c3ccccc3nc(C3CC3)n2n1 | 1.1 | -66.9 | 24.3* | -9.7 | 0.13
COc1ccc(Cn2c(-c3ccc(C)cc3)nc3c(c(=O)c4ccccc4n3C)c2=O)cc1 | 5.1* | nt | nt | -8.2 | nt
SMILES | GALR2 ag | S1P2 antag | S1P2 agonist | GALR2 antag | DAT uptake mod
Cc1c(NC(=O)c2cc(-n3cnnc3)ccc2Cl)cccc1-c1nc2ccccc2o1 | -4.4 | 55.7* | -5.1 | 11.0 | -0.427
C#Cc1ccc([C@@H]2C=C(C(=O)N3CCOCC3)O[C@H](OCC)[C@H]2CCCO)cc1 | nt | nt | nt | nt | -0.268
Cc1ccc(NC(=O)c2ccc(CN3CCc4ccccc4C3)cc2)cc1 | -1.4 | -7.2 | -3.7 | -5.8 | nt
CC(=O)CSc1nnc(-c2ccncc2)n1C | -2.2 | 5.8 | -2.3 | 0.8 | 0.412
Cc1ccnc(SCC(=O)Nc2sc3c(c2C#N)CCCC3)n1 | -2.3 | 47.0* | -5.0 | 22.2 | 0.101
Cn1c(=O)cc(NCc2ccccc2)[nH]c1=O | -2.4 | nt | nt | 9.6 | 0.683
CCOc1ccc(NC(=O)CN2C(=O)C3CC=CCC3C2=O)cc1 (configuration not stated) | -2.1 | -20.7 | -7.5 | 0.9 | 0.95
CCCCN1C=C(C(=O)OC)C(c2ccccc2C(F)(F)F)C(C(=O)OC)=C1 | 0.5 | -17.0 | 19.4* | -9.8 | 3.07*
CC1CCCN(C(=O)CSCC(=O)N=c2sc3ccccc3n2C)C1 (configuration not stated) | -1.9 | 0.8 | -4.7 | -4.8 | 2.69*
NNc1ncnc2c1cnn2-c1ccccc1 | -0.6 | -36.4 | -6.6 | -4.5 | -1.28
COc1ccc(NC(=O)CN2C(=O)C(C)Oc3ccccc32)c(OC)c1 (configuration not stated) | -0.5 | 5.8 | -5.8 | 3.8 | 2.28*
